The text below walks through data of PubChem BioAssay AID1159604 (The Scripps Research Institute Molecular Screening Center, 2016).

The other results are listed elsewhere or left out. The source made the active and inactive calls.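 How the source made its calls: active means IC50 of 10 µM or lower in the counterscreen; inactive means IC50 above 10 µM.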

This assay is described as follows: AlphaScreen signal interference by compounds, dose response, artefact control for ASK1 inhibitor project, biochemical, TruHits beads (AID 1159604).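 Further: loss of AlphaScreen light from TruHits beads alone with no ASK1 enzyme present; potency of signal reduction so a low IC50 flags an assay artifact.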 The settings on record: signal interference counterscreen. (In general: In Alpha technology, singlet oxygen from a donor bead excites a nearby acceptor bead.)
In general, IC50 refers to the midpoint of a concentration-inhibition curve. Consider `Nc1nc(Nc2ccc(N3CCOCC3)cc2)cc(-c2ccc3[nH]ccc3c2)n1`, for which the IC50 was 11.9 µM (inactive).
In the case of `CN1CCN(c2nc(C3COc4ccccc4O3)nc3ccc(-c4cn[nH]c4)cc23)CC1` (configuration not stated), the IC50 was > 19.2 µM (inactive).
The figure for `c1ccc(-c2ncn[nH]2)c(Nc2ccnc(Nc3ccc(N4CCOCC4)cc3)c2)c1` is > 19.2 µM (inactive); for `FC(F)(F)c1cccc(CNc2nc(N3CCN(Cc4ccc5c(c4)OCO5)CC3)nc3c2ncn3-c2ccccc2)c1` it is > 20.1 µM (inactive); for `FC(F)(F)c1cccc(CNc2nc(N3CCN(c4ccccn4)CC3)nc3c2ncn3-c2ccsc2)c1` it is > 20 µM (inactive).
For `Cc1ccccc1-c1cscc1Nc1cnn(-c2cccc(C(=O)Nc3ccc(N4CCOCC4)cc3)c2)c1` the value was > 19.2 µM (inactive).
In the case of `COc1cc2nc(Nc3cccc(N(C)C)c3)nc(Nc3cc(OC)c(OC)c(OC)c3)c2cc1OC`, the IC50 is 8.29 µM (active).
Take `COc1cc(Nc2nc(N3CCc4ccccc4C3)nc3c2ncn3-c2ccccc2)cc(OC)c1OC`: the IC50 is > 20.1 µM (inactive).
Regarding `Fc1cnc(Nc2ccc(N3CCNCC3)cc2)cc1-n1cnc(Nc2ccccc2)n1`, the IC50 was > 19.2 µM (inactive).
The figure for `FC(F)(F)c1cccc(CNc2nc(Nc3ccc(N4CCOCC4)cc3)nc3c2ncn3-c2ccsc2)c1` is > 20.1 µM (inactive); for `Cc1cc(Nc2ccc3c(c2)OCO3)nc(Nc2cccc(N(C)C)c2)n1` it is 4.88 µM (active).
Take `COc1ccc(CCNc2cc(C)nc(Nc3cccc(N(C)C)c3)n2)cc1`: the IC50 was 4.77 µM (active).
